# Test results from PubChem BioAssay (NCI).
# The panel holds about 83,000 compounds, 20% with a hit somewhere; the sample as a whole holds those more often.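 Plates (96-well) were seeded with cells, treated with compound at one concentration, and incubated for 48 hours before percent growth was determined.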 A number with no mark means an inactive call. Activity calls are given as the source filed them. How the source made its calls: active means growth percent below 10; inactive means the rest.
# Key:
# Experiment in all cases: NCI-60 one-dose screen, 48 h (100 = growth as untreated, 0 = no growth, -100 = all killed)
# Settings in all cases: 10 µM unless noted
# [1] = tested on: HCT-15 colon
# [2] = tested on: HT29 colon
# [3] = tested on: SNB-75 CNS
# [4] = tested on: SNB-19 CNS
# [5] = tested on: U251 CNS
# [6] = tested on: PC-3 prostate
# [7] = tested on: SK-MEL-5 melanoma
# [8] = tested on: UACC-62 melanoma
# [9] = tested on: LOX IMVI melanoma
# [10] = tested on: SK-MEL-2 melanoma
# [11] = tested on: EKVX NSCLC
# [12] = tested on: SN12C renal
# [13] = tested on: UO-31 renal
# [14] = tested on: TK-10 renal
# [15] = tested on: ACHN renal
# [16] = tested on: CAKI-1 renal
# [17] = tested on: A498 renal
# [18] = tested on: CCRF-CEM leukemia
# [19] = tested on: MOLT-4 leukemia
# [20] = tested on: SK-MEL-28 melanoma
SMILES,growth [1],growth [2],growth [3],growth [4],growth [5] [%],growth [6],growth [7],growth [8],growth [9],growth [10],growth [11],growth [12],growth [13],growth [14],growth [15],growth [16],growth [17],growth [18],growth [19],growth [20]
CCCCCCCn1cc2c(NCCc3ccccc3)ncnc2n1,95.6%,118%,90.6%,90.4%,96.1,92.8%,99.6%,74.2%,117%,127%,84.8%,93.4%,71.2%,119%,95.1%,78.7%,95.3%,96.2%,95.4%,
C[C@H](CCC(=O)NCc1ccc(C(=O)Nc2ccccc2N)cc1)[C@H]1CC[C@H]2[C@@H]3[C@@H](O)C[C@@H]4C[C@H](O)CC[C@]4(C)[C@H]3CC[C@]12C,88.3%,48.1%,91.5%,73.1%,64.3,42.4%,63.3%,36.7%,59.6%,68.8%,,69.5%,56.7%,54.8%,92.9%,58.4%,59.5%,7.16% (active),10.7%,
Cc1ccc(C2=Nn3c(nnc3-c3ccccc3)SC2)cc1,23%,4.8% (active),-4.24% (active),31.4%,25.5,35.2%,21.5%,41.4%,49%,-14.8% (active),39.3%,47.5%,43.1%,48.3%,52.1%,34.4%,-12.4% (active),,44.4%,
CCN1CCN(Cc2cn(-c3ccc(S(N)(=O)=O)cc3)nn2)CC1,104%,102%,95.6%,105%,109,97.8%,103%,98.1%,102%,115%,,104%,94%,108%,108%,96.5%,103%,104%,104%,
CCNC(=O)N1CCc2cc(OC)c(OCCc3ccc(OC)c(N)c3)cc2C1c1cc(C)c(C)cc1C (stereo not given),14.7%,21.9%,22.1%,34.6%,28.4,36.7%,27.7%,23.1%,7.03% (active),33.2%,58.3%,39.4%,38.4%,68%,32.5%,30.1%,20%,46.7%,32.3%,
O=C1/C(=C/C=C/c2ccco2)SC(=S)N1c1ccccc1,56.9%,83.6%,101%,86.3%,49.8,71.3%,,70.7%,26%,,81.2%,79.1%,42.9%,95.5%,67.3%,86.8%,,41.3%,60.2%,79.9%
CCCSc1nc(Nc2ccc(/C(C)=N\NC(N)=S)cc2)c(C#N)c(-c2ccccc2)n1,66%,60.3%,141%,83.1%,73.1,79.9%,80.2%,97.1%,46.1%,87.9%,74.4%,77.9%,46.9%,95%,,48.1%,102%,69.3%,52.8%,
O=C(CSc1nc2ccccc2c(=O)n1-c1ccccc1)Nc1cccc(C(=O)/C=C/c2ccccc2)c1,76.4%,96.4%,75.6%,85.5%,,90.4%,99.5%,88.7%,86.1%,100%,96.7%,98.4%,76%,107%,102%,86%,98%,90.3%,88.6%,102%
N/C(=N\C(N)=N\c1nc2ccccc2s1)c1ccncc1Cl,33%,18.8%,7.82% (active),38.2%,,29.5%,39.2%,28%,41.3%,35.3%,52.7%,35.8%,34.6%,129%,37.7%,37.5%,65.3%,10.7%,23.9%,58.3%
CS(=O)(=O)Nc1cc(-c2ccc3ncc(C#N)c(NCc4ccccc4)c3c2)cnc1Cl,8.19% (active),6.89% (active),-36.7% (active),7.25% (active),,-7.11% (active),-95.3% (active),-28% (active),-32.6% (active),-42.2% (active),-20.1% (active),7.64% (active),1.63% (active),-25.2% (active),5.99% (active),-27.7% (active),-57.2% (active),,-25.6% (active),-7.57% (active)
N#Cc1cnc2ccc(-c3cnc4[nH]ncc4c3)cc2c1N1CCc2cc(F)c(Cl)cc21,3.32% (active),2.58% (active),-9.27% (active),14.2%,,6.58% (active),-37.2% (active),-18.5% (active),-9.51% (active),-5.98% (active),-1.26% (active),9.07% (active),-8.85% (active),13.1%,12.5%,15.1%,-53.7% (active),,4.01% (active),31.3%
Cn1ccnc1C(=O)/C=C/c1ccc(CNC(=O)c2ccc(F)cc2)cc1,8.09% (active),10.2%,60.6%,,17.7,23.5%,72.8%,43.2%,-1.32% (active),105%,53.5%,20%,34.9%,75%,43.4%,48%,63.7%,12.8%,9.84% (active),80.5%
Cc1ccc(N2C(=O)/C(=C/C=C/c3ccco3)SC2=S)cc1,88.4%,102%,98.1%,92.4%,93.8,73.3%,,89%,96.2%,,95.4%,91.4%,84%,,101%,90.4%,,,9.93% (active),95.8%
CCOC(=O)C(=O)/C(=C\c1ccc(Cl)cc1)C(=O)N1C(=S)NC(=O)C1CC(C)C (stereo not given),92.8%,108%,101%,,101,93.6%,92.8%,91.5%,112%,112%,91%,96.9%,86.1%,135%,99.5%,91.3%,102%,91.2%,98.4%,95.1%
CCO/C=N/C1=C(C#N)C(c2ccc(F)cc2)c2sc3c(CC)cccc3c2O1 (stereo not given),12.6%,10.1%,3.71% (active),,21.4,13.6%,26.6%,16.1%,14.7%,42.7%,49%,22.9%,32.2%,63.9%,28.4%,36.4%,-3.45% (active),13.1%,19.8%,61%
Cc1ccc2c(c1)C(=O)/C(=C/c1cccc(F)c1)S2,100%,104%,106%,96.9%,,86.4%,,83.7%,114%,,98.5%,101%,88.4%,123%,102%,85.8%,,,106%,
NC(=O)c1c(NC(=O)c2ccccc2C(F)(F)F)sc2c1CCC(=O)C2,10.7%,18.7%,44.8%,20.8%,,17.5%,-59.5% (active),10.4%,19.7%,45.5%,24.3%,40.3%,-7.49% (active),28.1%,8.24% (active),-2.3% (active),85.9%,,19.9%,42.4%
